This is part of a sample that, as a whole, favours compounds with a hit. Of some 83,000 tested, about 20% had one in any assay.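 Cell lines were cultured in 96-well plates, exposed to a single compound concentration, and assessed for percent growth 48 hours later.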 Values without a mark were called inactive. Calls of active or inactive are those of the source. The calls were made as follows: active = growth percent below 10; inactive = the rest.
Legend:
Assay in all cases: NCI-60 one-dose screen, 48 h (100 = growth as untreated, 0 = no growth, -100 = all killed)
Conditions in all cases: 10 µM unless noted
DU-145 prostate = system: DU-145 prostate
K-562 leukemia = system: K-562 leukemia
MALME-3M melanoma = system: MALME-3M melanoma
MDA-MB-231 breast = system: MDA-MB-231 breast
RXF 393 renal = system: RXF 393 renal
SF-268 CNS = system: SF-268 CNS
SF-295 CNS = system: SF-295 CNS
SF-539 CNS = system: SF-539 CNS
UACC-257 melanoma = system: UACC-257 melanoma
M14 melanoma = system: M14 melanoma

| SMILES | growth (DU-145 prostate) | growth (K-562 leukemia) | growth (MALME-3M melanoma) | growth (MDA-MB-231 breast) | growth (RXF 393 renal) | growth (SF-268 CNS) | growth (SF-295 CNS) | growth (SF-539 CNS) | growth (UACC-257 melanoma) | growth (M14 melanoma) |
| --- | --- | --- | --- | --- | --- | --- | --- | --- | --- | --- |
| FC(F)(F)c1ccc(/C=N/Nc2nnc3n2N=C(c2ccc(Cl)cc2)CS3)cc1 | 53.7% | 80.9% | 16.3% | 56.2% | 3.04% (active) | 36.8% | 47.6% | 54.8% | 46.9% | 74.4% |
| Cc1ccc(S(=O)(=O)NC(CCC(=O)Nc2ccc(Cl)cc2)C(=O)Nc2ccc(Cl)cc2)cc1 (stereo not given) | 45.8% | 2.8% (active) | 14.2% | -5.94% (active) | 22.9% | 38.8% | 10.5% | -20.5% (active) | 45.6% | 32.2% |
| CCCCc1n(Cc2ccc3ccccc3n2)cc[n+]1Cc1ccc2ccccc2n1 | 40.8% | 6.71% (active) | -2.99% (active) | 9.88% (active) | 20.8% | 19.9% | 25.2% | 16.3% | -11.9% (active) | 17.1% |
| C1=C\CCCCN2CC[C@H]3[C@H](CCCC/C=C\CCCN4C[C@@H](CCCCC/1)C[C@@H]3C4)C2 | 93.9% | -19.5% (active) | 98.9% | 73.9% | -43.3% (active) | 73.8% | 51.3% | 31.3% | 84.7% | 1.72% (active) |
| CNC(=O)c1ccccc1Sc1ccc2c(/C=C/c3ccccn3)n[nH]c2c1 | 47.5% | 6.57% (active) | 37.2% | 39.7% | 2.21% (active) | 41.9% | 40% | 3.31% (active) | 31.5% | 16.9% |
| COC(=O)C(C)NC1=C(Cl)C(=O)C(NC(C)C(=O)OC)=C(Cl)C1=O (stereo not given) | 101% | 109% | 72.2% | 94.6% | 101% | 102% | 99% | 107% | 86.4% | 103% |
| CC(=O)c1c(C)nc(-c2cc(C)cc(Cl)c2)nc1-c1cccc(Oc2ccccc2)c1 | 85.8% | 19.9% | 74.8% | 55% | 90.5% | 71% | 77.3% | 86% | 81.1% | 31.7% |
| Cc1cc(C)c2c(n1)sc1c(Nc3ccc(O)cc3)ncnc12 | 21.3% | 45.1% | 63.9% | 59% | 32% | 19.3% | 18.3% | 3.84% (active) | 38.7% | -21.5% (active) |
| Cc1n(Cc2ccc3ccccc3n2)cc[n+]1Cc1ccc2ccccc2c1 | 26.6% | 11.5% | -30.2% (active) | 2.1% (active) | 9.37% (active) | 20.8% | 9.7% (active) | 14.3% | -15.1% (active) | 18.2% |
| CCSc1ccc([C@@H]2[C@@H](O)C(=O)N2c2cc(OC)c(OC)c(OC)c2)cc1 | 12.5% | 7.65% (active) | 71% | 23.6% | 35.9% | 31.4% | 18.1% | 1.7% (active) | 66.5% | 10.4% |
| CC(=O)OC1Oc2cc(C)c(C)cc2-c2oc(=O)c(-c3cc4ccccc4oc3=O)cc21 (stereo not given) | 89.7% | 106% | 107% | 92.4% | -1.16% (active) | 61.3% | 76% | 88.4% | 117% | 96.3% |
| CCCCn1c(C)nc2ccc(Nc3nc(Cl)nc4nc[nH]c34)cc21 | 80.3% | 69.8% | 78.1% | 64.8% | 62.9% | 76% | 76.3% | 79.9% | 92.5% | 68.3% |
| CC(OC(=O)Nc1cccc(Cl)c1)C(=O)O (stereo not given) | 113% | 92.3% | 116% | 109% | 98.4% | 99.6% | 75.3% | 99.1% | 91.5% | 95.5% |
| COc1cc2c(cc1C)NC(=O)/C2=C\c1c[nH]c2ccccc12 | 78.6% | 40.6% | 75.9% | 60.8% | 47% | 81.6% | 26.4% | 69.7% | 90% | 80.9% |
| Nc1nonc1-c1nc2ccccc2n1Cc1ccc(F)cc1 | 80.7% | 10.6% | 46.2% | 60% | 37.8% | 66.3% | 68.5% | 49.9% | 75.4% | 28.2% |
| CC(=O)c1ccc(Nc2nc(Cl)nc(Oc3c(Cl)cccc3Cl)n2)cc1 | 91.1% | 82.5% | 83.2% | 80% | 101% | 91.3% | 89.6% | 90.4% | 95.4% | 101% |
| O=C(Nc1ccc(Oc2ccc(NC(=O)Nc3ccccc3Cl)cc2)cc1)Nc1ccccc1Cl | 24.2% | 33.6% | 66.7% | 72.3% | -15.8% (active) | 40.3% | 71.2% | 62.8% | 60.5% | 65% |
| COc1cc(C2CC(c3cccc(Nc4ccnc5cc(Cl)ccc45)c3)=NN2c2ccccc2)cc(OC)c1OC (stereo not given) | 68.9% | 14% | 64.3% | 77.7% | 93.1% | 63.2% | 31.5% | 80.7% | 80.1% | 34.7% |
| CC(C)CC(NC(=O)OCC1c2ccccc2-c2ccccc21)C(=O)O (stereo not given) | 116% | 116% | 109% | 103% | 103% | 112% | 77.2% | 104% | 102% | 105% |
| CCOC(=O)C(=CNc1ccccc1Cl)C(=O)OCC | 107% | 54.3% | 140% | 104% | 100% | 94.3% | 89.9% | 102% | 103% | 113% |
| CC1(C)CC[C@]2(C(=O)N3CCNCC3)CC[C@]3(C)C(=CC[C@@H]4[C@@]5(C)CCC(=O)C(C)(C)[C@@H]5CC[C@]43C)[C@@H]2C1 | 109% | 109% | 112% | 112% | 115% | 100% | 99.5% | 101% | 106% | 109% |
| COc1cc(C(=O)/C=C/c2cn(-c3ccccc3)nc2-c2cccc(Nc3ccnc4cc(Cl)ccc34)c2)cc(OC)c1OC | 76.9% | 59.5% | 73% | 62.9% | 86.7% | 93.6% | 117% | 98% | 111% | 100% |
| CC[C@H](Nc1nc(N)nc(C2CC2)c1C#N)c1nc2cccc(NCc3ccc(C(=O)NO)cc3)c2c(=O)n1-c1ccccc1 | -29.3% (active) | -14% (active) | -2.35% (active) | 2.7% (active) | -15.2% (active) | 4.22% (active) | -26.9% (active) | -0.037% (active) | -2.7% (active) | -18.6% (active) |
| CNCc1cccc2c1OCCOCCOCCC(C)S(=O)(=O)c1ccc(cc1)-c1cnc(N)c(n1)C(=O)N2 (stereo not given) | 24.1% | 7.1% (active) | 75.3% | 57.4% | 16.4% | 54.2% | 98.8% | 25% | 50.6% | 52% |
| Cc1cc(Cl)c2ccc(N(C)C)cc2n1 | 113% | 88.7% | 108% | 102% | 95.5% | 102% | 100% | 106% | 97.4% | 100% |
| COc1ccc(C(=O)c2cc(C)c(OC)c(C)c2)cc1OC(=O)CCl | 9.37% (active) | 4.66% (active) | 63.1% | 22.9% | 37.7% | 27.6% | 11.8% | -26.1% (active) | 56.8% | 0.344% (active) |
| COc1cccc(OCC(O)CN2CCN(c3ccccc3)CC2)c1 (stereo not given) | 116% | 92.4% | 145% | 108% | 163% | 106% | 113% | 100% | 134% | 104% |
